According to the supplement of paper PMC6555819:

Assays:
Test in all cases: PBM binding z-score (relative to random genomic background probes); higher = stronger binding; sequences stand for … in GC…GCGATTGACAGCGTAGAATGAAGG
[1] = system: FXR:RXRa (NR concentration 270 nM, RXRa partner concentration 90 nM)
Outline: (§1)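 On custom Agilent 4×180K arrays, double-stranded probes with 34-nt variable regions carried direct-repeat seeds, single-nucleotide variants, half-site ablations or random human genomic background. Ligand-free nuclear receptor dimers were applied for 1 h, and binding was read with antibodies against each partner (one per run). Binding z-scores come from regression-normalized fluorescence, with the random background probes as reference.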

[2] = system: LXRa:RXRa (NR concentration 270 nM, RXRa partner concentration 90 nM)
Outline: as §1

[3] = system: LXRa homodimer (NR concentration 270 nM)
Outline: as §1

[4] = system: LXRb:RXRa (NR concentration 270 nM, RXRa partner concentration 90 nM)
Outline: as §1

[5] = system: LXRb homodimer (NR concentration 270 nM)
Outline: as §1

[6] = system: PPARa:RXRa (NR concentration 270 nM, RXRa partner concentration 90 nM)
Outline: as §1

[7] = system: PPARg:RXRa (NR concentration 180 nM, RXRa partner concentration 90 nM)
Outline: as §1

[8] = system: PPARg:RXRa 270nM:90nM, anti-RXR (NR concentration 270 nM, RXRa partner concentration 90 nM)
Outline: as §1

[9] = system: PPARg:RXRa 30nM:10nM, anti-RXR (NR concentration 30 nM, RXRa partner concentration 10 nM)
Outline: as §1

[10] = system: PPARg:RXRa 90nM:30nM, anti-RXR (NR concentration 90 nM, RXRa partner concentration 30 nM)
Outline: as §1

| Sequence | PBM binding z-score [1] | PBM binding z-score [2] | PBM binding z-score [3] | PBM binding z-score [4] | PBM binding z-score [5] | PBM binding z-score [6] | PBM binding z-score [7] | PBM binding z-score [8] | PBM binding z-score [9] | PBM binding z-score [10] |
| --- | --- | --- | --- | --- | --- | --- | --- | --- | --- | --- |
| ATCTCTAGTTAAAGATAGTTCAGTGAATGCAAAT | 0.285 | 1.29 | 0.86 | 0.823 | 0.612 | 0.58 | 0.585 | 0.484 | 0.404 | 0.51 |
| GCTTGTAGATTAAGGTTAAGAAAGACTAAGCTAA | 0.292 | 0.89 | -0.399 | 0.611 | -0.832 | 1.32 | 0.216 | 0.627 | -0.258 | 0.49 |
| ACTCGGAGGACAAAGGACAGAGCTACGCCAGTGA | -0.12 | -0.373 | -0.502 | -0.866 | -0.449 | -0.215 | 1.23 | 1.16 | 0.109 | 0.942 |
| TAGCCTAGGTCATTGGGCCATTATAGTACGCATC | 4.57 | 3.93 | 1.08 | 2.84 | 0.197 | 4.22 | 4.13 | 3.99 | 1.45 | 3.32 |
| TCTTGTAGGTCAAGCAGGTTAAGAAAGCCTGAGT | 5.29 | 4.34 | 1.19 | 3.44 | 0.725 | 5.22 | 7.42 | 6.59 | 4.79 | 6.42 |
| AGTCAAAGTTCATCTAAGTAACGTAAGATATGCT | 6.46 | 5.91 | 4.97 | 3.59 | 1.65 | 4.76 | 6.53 | 6.27 | 3.47 | 5.55 |
| CCTAGCAGGCCAATCTGGGTCATTCAAGGCTTGA | 1.16 | 1.52 | -0.318 | 0.813 | -1.03 | 2.54 | 1.18 | 1.73 | -0.272 | 0.958 |
| ATATGTAGGTTACATCCGGGTCATTCGGGCTATG | 2.27 | 4.61 | 1.71 | 2.96 | 1.11 | 4.42 | 5.83 | 5.08 | 2.18 | 4.17 |
| ATACCAAGGTGATCGTGAAGTCGTTGATACTAAC | 0.402 | 0.225 | 0.0745 | 0.448 | -0.0277 | 0.429 | 0.37 | 0.481 | -0.0865 | 0.2 |
| CCTACTGGGCCTCGAAAGGTCATTGATTCAGTGA | 3.05 | 3.94 | 4.13 | 3.74 | 0.187 | 4.05 | 1.44 | 2.98 | 0.556 | 1.97 |
| TCGAGAAGGTTAGGGGCATTCAGAATGGCGTCGA | 0.95 | 0.839 | -0.359 | 1.38 | -0.293 | 1.83 | 0.297 | 1.19 | 2.23 | 1.43 |
| CCGACTGGGGCACAAAGGTTACCATACCATCCGG | 0.682 | 0.574 | 0.127 | 1.44 | -1.09 | 3.24 | 4.16 | 5.34 | 2.72 | 5.14 |
| CGTCCAAGGTCATAGGAGGTCAGTGAGGACAGAT | 7.69 | 7.5 | 5.15 | 6.18 | 0.987 | 5.86 | 5.58 | 5.89 | 2.52 | 4.86 |
| TCTGCTAGGTCAGTTGATCAGCTAACGAGCTGCC | 0.721 | 0.672 | -0.553 | 0.169 | -0.0241 | 0.983 | 0.167 | 1.28 | 1.07 | 1.27 |
| ACTATTAGTTGAGACGAGGGCATCCGATAGGTTG | 0.433 | -0.0452 | 0.0875 | -0.216 | 0.112 | 0.0329 | 0.689 | -0.118 | 0.0451 | 0.0642 |
| CCGAGTAGGTTATGGGGCATTCCGGCAACGGTGA | 0.0637 | 0.227 | -0.224 | 0.574 | -0.279 | 1.97 | 3.05 | 4.51 | 1.83 | 3.99 |
| GCTGGGAGGACAAGGTCAGAGCTTTGTCCGTAGA | 1.59 | 1.84 | -0.27 | 1.45 | -0.657 | 2.47 | 0.399 | 1.28 | -0.497 | 0.699 |
| AGAACGAGGGCACGCTGAGCTGATAGCAGAGTAG | 0.647 | 0.277 | -0.751 | -0.0518 | -0.909 | 1.98 | 1.91 | 1.81 | 0.448 | 0.908 |
| TGTCAAAGTTCAAAGGCAACGTAAGTATCCACAC | 6.68 | 6.1 | 4.08 | 3.86 | 1.39 | 5.04 | 8 | 7.39 | 5 | 7.03 |
| GGAACGAGGGCATTCGAGTTGATAGCGTGGCGAT | 1.41 | 1.5 | -0.572 | -0.00424 | -0.698 | 1.35 | 0.634 | 0.67 | -0.488 | 0.214 |
| AGAATGAGGTTATTAAGATCAGGGATTTGCGGTC | 1.64 | 1.59 | 0.335 | 1.29 | 0.376 | 2.39 | 1.5 | 1.92 | 0.623 | 1.21 |
| AGTCAAGGTTCATCTAGGTAACGTAAGATATGCT | 5.36 | 4.13 | 1.89 | 2.57 | 0.451 | 3.64 | 3.69 | 3.68 | 1.41 | 2.98 |
| GCAACGAGGGCAAGTTGATAGCAGAGTTTGATGG | 0.996 | 0.513 | -0.434 | 0.332 | -0.572 | 1.49 | 0.841 | 1 | 0.0166 | 0.481 |
